Experimental findings from paper PMC7862700, “An all-to-all approach to the identification of sequence-specific readers for epigenetic DNA modifications on cytosine” are described below.

Holding throughout (assay): DAPPL (digital affinity profiling via proximity ligation, sequencing); 10 mM Tris-HCl pH 7.5, 50 mM NaCl, 1 mM DTT, 4% glycerol, room temperature, 30 min; GST-TFs on glutathione beads, 16-mer random dsDNA library, 0.1% formaldehyde crosslink after washing; high values mean tight binding
One test addresses T1, FEV (Homo sapiens, UniProt Q99581 1-238).
T1 sequence: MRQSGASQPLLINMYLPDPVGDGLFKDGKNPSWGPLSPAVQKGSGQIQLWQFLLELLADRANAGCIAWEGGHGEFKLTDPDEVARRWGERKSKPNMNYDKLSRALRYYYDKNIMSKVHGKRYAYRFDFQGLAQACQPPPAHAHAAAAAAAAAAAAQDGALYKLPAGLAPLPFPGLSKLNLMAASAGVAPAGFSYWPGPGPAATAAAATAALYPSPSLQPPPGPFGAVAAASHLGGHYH
Particulars: protein: recombinant; tags: N-terminal GST; dsDNA, one strand shown. In short, it runs like this:
(§1)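 Binding signal is each hexamer's read frequency for a factor divided by its frequency in the tag-only sample. The factors were GST-fused human transcription factors from yeast, captured on glutathione beads, DNA-barcoded and pooled with that sample. Pools were incubated with 200 nmole of a random double-stranded 16-mer DNA library in Tris/NaCl/DTT/glycerol buffer at room temperature for 30 min, then washed, crosslinked with 0.1% formaldehyde, proximity-ligated with BsaI/T4 ligase (1 h, 37 °C), PCR-amplified and sequenced on an Illumina NextSeq500.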

A further test deals with ETV5 (Homo sapiens, UniProt P41161 1-510). To be noted: protein: recombinant; tags: N-terminal GST; dsDNA, one strand shown. In outline: as §1
Sequence of ETV5 (P41161 whole entry): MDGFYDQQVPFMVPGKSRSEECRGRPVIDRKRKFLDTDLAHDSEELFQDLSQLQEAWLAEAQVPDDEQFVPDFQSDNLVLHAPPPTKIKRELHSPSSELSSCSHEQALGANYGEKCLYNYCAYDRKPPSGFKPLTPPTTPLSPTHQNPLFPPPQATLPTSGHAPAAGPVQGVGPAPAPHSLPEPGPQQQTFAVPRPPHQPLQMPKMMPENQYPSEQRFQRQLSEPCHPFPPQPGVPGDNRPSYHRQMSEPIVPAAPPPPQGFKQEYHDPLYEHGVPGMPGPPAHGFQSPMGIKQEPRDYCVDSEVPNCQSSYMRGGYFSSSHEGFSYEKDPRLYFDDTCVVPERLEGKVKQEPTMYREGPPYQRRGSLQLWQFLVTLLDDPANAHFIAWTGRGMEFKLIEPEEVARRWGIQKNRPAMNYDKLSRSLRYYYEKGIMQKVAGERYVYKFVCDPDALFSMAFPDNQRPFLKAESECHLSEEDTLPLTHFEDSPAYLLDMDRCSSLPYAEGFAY
The next test deals with HSF1 (Homo sapiens, UniProt Q00613 1-529). To be noted: protein: recombinant; tags: N-terminal GST; chain copies: 3; dsDNA, one strand shown. In short, it runs like this:
as §1

For a further test, the target named is T2, SPIC (Homo sapiens, UniProt Q8N5J4 1-248).
T2 sequence: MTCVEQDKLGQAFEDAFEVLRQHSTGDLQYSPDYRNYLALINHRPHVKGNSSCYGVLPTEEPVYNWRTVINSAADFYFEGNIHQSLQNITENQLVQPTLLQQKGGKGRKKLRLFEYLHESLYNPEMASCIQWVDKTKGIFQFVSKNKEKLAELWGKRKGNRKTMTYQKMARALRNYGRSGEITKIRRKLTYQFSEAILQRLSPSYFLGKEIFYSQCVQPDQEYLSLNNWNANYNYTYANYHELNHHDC
To be noted: protein: recombinant; tags: N-terminal GST; dsDNA, one strand shown. In outline:
as §1

The target of the next test is ELF4 (Homo sapiens, UniProt Q99607 1-663). Particulars: protein: recombinant; tags: N-terminal GST; dsDNA, one strand shown. In short, it runs like this: as §1
Sequence of ELF4 (Q99607 whole entry): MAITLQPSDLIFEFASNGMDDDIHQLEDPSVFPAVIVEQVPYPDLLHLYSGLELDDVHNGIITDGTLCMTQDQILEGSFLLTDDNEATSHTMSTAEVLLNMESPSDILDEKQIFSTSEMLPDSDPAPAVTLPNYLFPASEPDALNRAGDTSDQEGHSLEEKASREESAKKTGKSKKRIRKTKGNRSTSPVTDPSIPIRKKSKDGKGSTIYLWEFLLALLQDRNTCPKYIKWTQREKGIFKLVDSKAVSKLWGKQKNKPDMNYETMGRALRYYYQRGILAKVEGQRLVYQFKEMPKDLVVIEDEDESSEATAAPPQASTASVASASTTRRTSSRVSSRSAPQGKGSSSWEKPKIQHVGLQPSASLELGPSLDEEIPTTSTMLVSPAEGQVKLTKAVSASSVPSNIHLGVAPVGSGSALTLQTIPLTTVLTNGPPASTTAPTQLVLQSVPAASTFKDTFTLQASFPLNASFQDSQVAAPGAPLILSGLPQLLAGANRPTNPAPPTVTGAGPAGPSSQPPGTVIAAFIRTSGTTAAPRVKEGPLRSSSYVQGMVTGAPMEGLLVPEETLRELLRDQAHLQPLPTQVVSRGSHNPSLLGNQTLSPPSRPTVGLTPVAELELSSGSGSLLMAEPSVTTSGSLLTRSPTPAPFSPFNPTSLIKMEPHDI
A further test deals with T3, ELK4 (Homo sapiens, UniProt P28324-2 1-405).
T3 sequence: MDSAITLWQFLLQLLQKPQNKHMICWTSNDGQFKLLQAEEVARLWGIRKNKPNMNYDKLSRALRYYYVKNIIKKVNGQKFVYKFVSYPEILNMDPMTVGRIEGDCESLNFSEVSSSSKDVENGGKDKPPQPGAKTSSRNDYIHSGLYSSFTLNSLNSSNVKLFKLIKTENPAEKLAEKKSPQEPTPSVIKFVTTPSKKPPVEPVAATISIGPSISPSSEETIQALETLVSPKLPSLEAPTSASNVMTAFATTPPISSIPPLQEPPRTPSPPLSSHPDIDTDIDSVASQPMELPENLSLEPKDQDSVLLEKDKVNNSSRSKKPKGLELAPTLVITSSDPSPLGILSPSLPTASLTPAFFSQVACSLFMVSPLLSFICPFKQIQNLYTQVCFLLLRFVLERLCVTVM
Particulars: protein: recombinant; tags: N-terminal GST; dsDNA, one strand shown. In short, it runs like this:
as §1

Another test addresses T4, ETV2 (Homo sapiens, UniProt O00321 1-342).
T4 sequence: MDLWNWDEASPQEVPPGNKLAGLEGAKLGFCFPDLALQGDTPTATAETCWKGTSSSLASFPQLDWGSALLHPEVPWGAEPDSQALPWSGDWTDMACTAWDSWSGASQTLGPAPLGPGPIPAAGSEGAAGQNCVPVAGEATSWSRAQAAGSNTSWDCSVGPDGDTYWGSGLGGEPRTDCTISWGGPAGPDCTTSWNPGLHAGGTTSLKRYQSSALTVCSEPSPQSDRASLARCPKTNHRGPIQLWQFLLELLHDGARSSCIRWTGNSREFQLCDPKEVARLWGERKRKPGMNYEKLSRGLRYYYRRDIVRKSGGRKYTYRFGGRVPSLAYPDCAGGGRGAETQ
Particulars: protein: recombinant; tags: N-terminal GST; dsDNA, one strand shown. In outline: as §1

The target of another test is T5, ELF3 (Homo sapiens, UniProt P78545 1-371).
T5 sequence: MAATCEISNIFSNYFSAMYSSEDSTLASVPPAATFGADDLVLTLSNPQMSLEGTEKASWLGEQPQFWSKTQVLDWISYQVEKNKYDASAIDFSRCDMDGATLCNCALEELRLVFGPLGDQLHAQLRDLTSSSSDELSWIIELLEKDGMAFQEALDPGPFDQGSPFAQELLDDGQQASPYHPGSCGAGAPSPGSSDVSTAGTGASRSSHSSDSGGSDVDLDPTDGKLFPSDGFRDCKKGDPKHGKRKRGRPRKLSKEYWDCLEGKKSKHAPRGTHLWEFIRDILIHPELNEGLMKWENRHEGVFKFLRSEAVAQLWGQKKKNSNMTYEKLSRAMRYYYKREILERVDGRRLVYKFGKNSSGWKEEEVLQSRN
To be noted: protein: recombinant; tags: N-terminal GST; dsDNA, one strand shown. In outline: as §1

The target of a further test is CRX (Homo sapiens, UniProt O43186 1-299). Particulars: protein: recombinant; tags: N-terminal GST; dsDNA, one strand shown. In short, it runs like this:
as §1

The target of a further test is ETV1 (Homo sapiens, UniProt P50549 1-477). To be noted: protein: recombinant; tags: N-terminal GST; dsDNA, one strand shown. In outline:
as §1

A further test concerns the target T6, ERF (Homo sapiens, UniProt P50548 1-548).
T6 sequence: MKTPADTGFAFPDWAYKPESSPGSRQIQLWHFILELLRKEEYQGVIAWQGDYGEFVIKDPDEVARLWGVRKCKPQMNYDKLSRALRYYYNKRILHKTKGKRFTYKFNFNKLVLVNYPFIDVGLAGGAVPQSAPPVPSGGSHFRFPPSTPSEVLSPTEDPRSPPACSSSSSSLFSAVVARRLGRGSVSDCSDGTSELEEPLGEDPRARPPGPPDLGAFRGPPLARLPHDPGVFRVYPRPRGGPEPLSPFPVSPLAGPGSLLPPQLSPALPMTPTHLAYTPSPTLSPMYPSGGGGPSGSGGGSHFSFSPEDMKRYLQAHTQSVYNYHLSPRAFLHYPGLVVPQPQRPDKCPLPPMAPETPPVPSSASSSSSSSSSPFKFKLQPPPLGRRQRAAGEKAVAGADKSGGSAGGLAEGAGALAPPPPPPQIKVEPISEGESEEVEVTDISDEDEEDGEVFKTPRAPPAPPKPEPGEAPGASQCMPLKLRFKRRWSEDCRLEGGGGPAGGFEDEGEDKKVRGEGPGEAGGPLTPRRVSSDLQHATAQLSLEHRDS
To be noted: protein: recombinant; tags: N-terminal GST; dsDNA, one strand shown. In outline: as §1

The next test has as its target T7, ETV3L (Homo sapiens, UniProt Q6ZN32 1-361).
T7 sequence: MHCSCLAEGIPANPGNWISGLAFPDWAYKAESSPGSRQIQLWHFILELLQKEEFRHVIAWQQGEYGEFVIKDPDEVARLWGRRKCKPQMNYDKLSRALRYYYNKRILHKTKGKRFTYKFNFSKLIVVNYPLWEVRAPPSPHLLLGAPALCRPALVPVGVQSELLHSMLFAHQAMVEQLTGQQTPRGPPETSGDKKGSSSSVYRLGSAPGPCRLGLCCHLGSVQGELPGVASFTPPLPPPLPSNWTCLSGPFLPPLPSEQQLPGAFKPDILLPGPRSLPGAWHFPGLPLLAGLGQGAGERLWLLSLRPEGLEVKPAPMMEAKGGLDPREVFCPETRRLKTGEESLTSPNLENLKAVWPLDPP
Particulars: protein: recombinant; tags: N-terminal GST; dsDNA, one strand shown. In short, it runs like this: as §1

The target of another test is T8, ETS2 (Homo sapiens, UniProt P15036 1-469).
T8 sequence: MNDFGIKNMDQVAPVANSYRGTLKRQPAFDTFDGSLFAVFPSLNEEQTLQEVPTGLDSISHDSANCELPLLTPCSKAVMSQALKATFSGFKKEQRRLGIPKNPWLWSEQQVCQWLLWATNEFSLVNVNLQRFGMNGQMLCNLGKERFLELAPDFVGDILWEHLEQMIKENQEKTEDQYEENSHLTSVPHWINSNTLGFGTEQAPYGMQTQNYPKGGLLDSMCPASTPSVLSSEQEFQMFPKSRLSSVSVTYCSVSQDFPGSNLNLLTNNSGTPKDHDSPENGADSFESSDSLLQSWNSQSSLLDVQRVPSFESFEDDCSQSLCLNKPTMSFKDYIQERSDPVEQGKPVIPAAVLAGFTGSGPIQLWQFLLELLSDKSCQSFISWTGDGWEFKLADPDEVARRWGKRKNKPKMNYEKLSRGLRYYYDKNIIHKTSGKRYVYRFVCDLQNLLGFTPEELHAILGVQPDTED
To be noted: protein: recombinant; tags: N-terminal GST; dsDNA, one strand shown. In outline: as §1

A further test concerns the target T9, SPDEF (Homo sapiens, UniProt O95238 1-335).
T9 sequence: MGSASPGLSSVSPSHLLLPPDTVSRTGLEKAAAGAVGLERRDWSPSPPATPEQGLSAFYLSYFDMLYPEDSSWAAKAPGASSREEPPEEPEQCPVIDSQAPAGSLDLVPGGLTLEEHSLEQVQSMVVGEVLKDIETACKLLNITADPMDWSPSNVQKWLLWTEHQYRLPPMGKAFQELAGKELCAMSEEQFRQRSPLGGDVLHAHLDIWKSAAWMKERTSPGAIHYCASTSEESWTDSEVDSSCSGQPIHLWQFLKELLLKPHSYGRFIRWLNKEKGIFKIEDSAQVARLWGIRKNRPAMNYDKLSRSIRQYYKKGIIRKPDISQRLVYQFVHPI
To be noted: protein: recombinant; tags: N-terminal GST; dsDNA, one strand shown. In short, it runs like this:
as §1

Another test concerns the target T10, ETV7 (Homo sapiens, UniProt Q9Y603 1-341).
T10 sequence: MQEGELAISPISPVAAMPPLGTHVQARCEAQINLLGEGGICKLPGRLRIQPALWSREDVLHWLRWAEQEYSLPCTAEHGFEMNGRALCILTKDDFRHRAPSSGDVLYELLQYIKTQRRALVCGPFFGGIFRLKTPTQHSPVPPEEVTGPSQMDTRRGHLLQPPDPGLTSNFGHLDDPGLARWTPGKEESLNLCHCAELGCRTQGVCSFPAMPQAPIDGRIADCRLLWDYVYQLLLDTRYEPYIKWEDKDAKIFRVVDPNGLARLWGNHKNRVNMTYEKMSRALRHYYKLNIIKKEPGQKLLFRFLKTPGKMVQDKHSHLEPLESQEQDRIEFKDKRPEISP
Particulars: protein: recombinant; tags: N-terminal GST; dsDNA, one strand shown. In short, it runs like this: as §1

Another test addresses T11, ELF5 (Homo sapiens, UniProt Q9UKW6-2 1-255).
T11 sequence: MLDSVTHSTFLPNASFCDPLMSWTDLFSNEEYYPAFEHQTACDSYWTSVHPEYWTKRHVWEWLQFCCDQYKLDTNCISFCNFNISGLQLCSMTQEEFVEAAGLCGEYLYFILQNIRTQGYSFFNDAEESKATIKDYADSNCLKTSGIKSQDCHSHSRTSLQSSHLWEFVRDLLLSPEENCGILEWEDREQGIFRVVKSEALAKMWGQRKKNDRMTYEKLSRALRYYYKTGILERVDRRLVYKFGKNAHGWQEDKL
Particulars: protein: recombinant; tags: N-terminal GST; dsDNA, one strand shown. In short, it runs like this:
as §1

A further test concerns the target T12, ETV3 (Homo sapiens, UniProt P41162-2 1-143).
T12 sequence: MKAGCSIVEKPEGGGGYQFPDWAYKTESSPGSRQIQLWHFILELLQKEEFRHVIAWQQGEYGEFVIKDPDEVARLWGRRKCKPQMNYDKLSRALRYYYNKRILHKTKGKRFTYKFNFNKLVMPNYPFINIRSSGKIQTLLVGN
To be noted: protein: recombinant; tags: N-terminal GST; dsDNA, one strand shown. In outline:
as §1

The target of another test is ETV6 (Homo sapiens, UniProt P41212 1-452). To be noted: protein: recombinant; tags: N-terminal GST; dsDNA, one strand shown. In short, it runs like this: as §1
Sequence of ETV6 (P41212 whole entry): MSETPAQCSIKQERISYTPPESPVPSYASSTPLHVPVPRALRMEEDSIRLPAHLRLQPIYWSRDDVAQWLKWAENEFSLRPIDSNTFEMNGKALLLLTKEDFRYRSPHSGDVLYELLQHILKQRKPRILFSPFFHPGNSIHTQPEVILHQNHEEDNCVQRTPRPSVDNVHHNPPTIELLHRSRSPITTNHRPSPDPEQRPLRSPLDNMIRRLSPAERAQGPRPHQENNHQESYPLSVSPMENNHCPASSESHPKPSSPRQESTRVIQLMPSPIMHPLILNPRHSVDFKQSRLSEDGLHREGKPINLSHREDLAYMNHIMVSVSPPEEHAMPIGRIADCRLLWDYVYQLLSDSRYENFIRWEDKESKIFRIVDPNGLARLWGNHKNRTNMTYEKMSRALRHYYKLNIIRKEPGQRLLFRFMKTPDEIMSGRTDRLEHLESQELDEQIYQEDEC

Sequence of CRX (O43186 whole entry): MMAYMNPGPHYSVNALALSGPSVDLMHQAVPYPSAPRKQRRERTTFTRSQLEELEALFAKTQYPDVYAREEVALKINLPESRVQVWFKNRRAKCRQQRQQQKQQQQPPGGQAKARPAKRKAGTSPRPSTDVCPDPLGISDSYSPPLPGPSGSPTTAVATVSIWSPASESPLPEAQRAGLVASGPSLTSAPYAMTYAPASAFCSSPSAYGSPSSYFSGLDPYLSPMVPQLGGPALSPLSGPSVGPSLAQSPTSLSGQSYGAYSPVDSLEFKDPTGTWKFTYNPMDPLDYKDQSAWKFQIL
Sequence of HSF1 (Q00613 whole entry): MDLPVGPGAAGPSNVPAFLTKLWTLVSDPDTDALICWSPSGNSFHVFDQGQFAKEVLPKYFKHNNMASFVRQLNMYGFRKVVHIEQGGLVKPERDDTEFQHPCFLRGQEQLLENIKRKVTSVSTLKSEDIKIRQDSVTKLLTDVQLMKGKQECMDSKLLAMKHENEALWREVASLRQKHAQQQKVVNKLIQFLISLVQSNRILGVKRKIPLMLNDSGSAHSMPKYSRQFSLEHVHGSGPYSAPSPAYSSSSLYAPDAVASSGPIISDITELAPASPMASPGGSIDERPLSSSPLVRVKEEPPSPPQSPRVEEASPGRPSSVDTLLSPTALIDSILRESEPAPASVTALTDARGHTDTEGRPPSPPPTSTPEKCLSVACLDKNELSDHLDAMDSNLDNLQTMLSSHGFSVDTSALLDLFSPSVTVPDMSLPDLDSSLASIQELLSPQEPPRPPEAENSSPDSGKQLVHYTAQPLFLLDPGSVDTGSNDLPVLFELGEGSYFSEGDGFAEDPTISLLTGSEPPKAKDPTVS
Sequence of ETV1 (P50549 whole entry): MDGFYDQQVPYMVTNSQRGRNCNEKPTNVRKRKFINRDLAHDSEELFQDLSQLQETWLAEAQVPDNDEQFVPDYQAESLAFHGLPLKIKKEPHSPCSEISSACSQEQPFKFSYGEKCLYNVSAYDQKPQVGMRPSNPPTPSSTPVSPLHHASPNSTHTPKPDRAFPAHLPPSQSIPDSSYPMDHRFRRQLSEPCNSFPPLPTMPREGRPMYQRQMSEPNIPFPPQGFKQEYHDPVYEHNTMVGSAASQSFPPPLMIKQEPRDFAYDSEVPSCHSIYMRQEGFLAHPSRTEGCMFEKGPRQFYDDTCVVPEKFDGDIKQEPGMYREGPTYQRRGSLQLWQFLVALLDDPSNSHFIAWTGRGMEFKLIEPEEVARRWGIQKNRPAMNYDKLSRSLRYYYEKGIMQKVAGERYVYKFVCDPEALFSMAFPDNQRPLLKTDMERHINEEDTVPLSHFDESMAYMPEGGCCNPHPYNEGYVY

Consider TCGCCC, for which the binding signal with FEV is 1.3 fold enrichment (6-mer frequency, TF over GST control); in the test with ETV5, 1.24 fold enrichment (6-mer frequency, TF over GST control); with HSF1 it was 1.09 fold enrichment (6-mer frequency, TF over GST control); with SPIC, 1.49 fold enrichment (6-mer frequency, TF over GST control); with ELF4, 1.23 fold enrichment (6-mer frequency, TF over GST control); with ELK4, 1.19 fold enrichment (6-mer frequency, TF over GST control). Moreover, the binding signal in the test with ETV2 was 1.19 fold enrichment (6-mer frequency, TF over GST control); with ELF3, 1.22 fold enrichment (6-mer frequency, TF over GST control); with CRX, 1.07 fold enrichment (6-mer frequency, TF over GST control); with ETV1 it was 1.26 fold enrichment (6-mer frequency, TF over GST control); with ERF, 1.32 fold enrichment (6-mer frequency, TF over GST control); in the test with ETV3L it was 1.34 fold enrichment (6-mer frequency, TF over GST control). The binding signal with ETS2 was 1.23 fold enrichment (6-mer frequency, TF over GST control); with SPDEF it was 1.25 fold enrichment (6-mer frequency, TF over GST control); in the test with ETV7, 1.27 fold enrichment (6-mer frequency, TF over GST control); with ELF5, 1.14 fold enrichment (6-mer frequency, TF over GST control); in the test with ETV3, 1.21 fold enrichment (6-mer frequency, TF over GST control); with ETV6 it was 1.23 fold enrichment (6-mer frequency, TF over GST control).
